Measurements as given in PubChem BioAssay (Tox21).
Inconclusive results are not listed. Entries that show only a call come without a potency. A number with no mark means an inactive call. Calls of active or inactive are those of the source. Calls come from the whole dose curve.

test: qHTS assay to identify small molecule agonists of the hypoxia (HIF-1) signaling pathway - cell viability counter screen (AID 1224844); conditions: HRE-bla ME-180 viability, CellTiter-Glo luminescence, 17 h; series mostly up to 76.8 µM; note: nearly all actives have a fitted effect of over 50% in size
Text: National Center for Advancing Translational Sciences [NCATS]
NIH Chemical Genomics Center [NCGC]
U.S. Environmental Protection Agency [EPA]
National Institutes of Environmental Health Sciences [NIEHS]
National Toxicology Program [NTP]
U.S. Food and Drug Administration [FDA]
Hypoxia-inducible factor-1 (HIF-1) is the major hypoxia-regulated transcription factor that controls cellular responses to low oxygen concentration. HIF-1 is composed of two subunits: hypoxia responsive HIF-1-alpha and constitutively expressed HIF-1-beta, which is also known as aryl hydrocarbon receptor nuclear translocator. During hypoxic conditions, HIF-1-alpha heterodimerizes with HIF-1-beta and translocates into the nucleus where the HIF-1 complex binds to the hypoxia-response element (HRE) and activates expression of target genes such as VEGF (vascular endothelial growth factor). The HIF-1 pathway is essential to normal growth and development, and is involved in the pathophysiology of cancer, inflammation, and ischemia.
Using a beta-lactamase reporter-gene under control of the hypoxia response element, a cell-based assay [CellSensor(TM) HRE-bla ME-180 from Life Technologies, Carlsbad, CA] was used to measure hypoxia-induced signaling. Tox21 10K library compounds were measured for their ability to induce the reporter gene activity. The cytotoxicity of the Tox21 compound library against HRE-bla ME-180 cell line was tested in parallel by measuring cell viability using CellTiter-Glo assay (Promega, Madison, WI) in the same assay wells.
Tox21 Assay Protocol Summary:
HRE-bla ME-180 cells were dispensed at 2,000 cells per well in 6 uL of assay medium containing 0.5% dialyzed FBS into black wall/clear-bottom 1536-well plates using a Multidrop Combi (Thermo Scientific, Waltham, MA) dispenser. After the assay plates were incubated at 37C and 5% CO2 for 5 hrs, 23 nL of compounds dissolved in DMSO, positive controls or DMSO only was transferred to each well of the assay plate using a Pintool station (Kalypsys, San Diego, CA). The assay plates were incubated at 37C and 5% CO2 for 17 hrs. One uL of LiveBLAzerTM B/G FRET substrate (CCF4-AM) (Life Technologies) was added to each well using a Flying Reagent Dispenser (FRD, Aurora Discovery, San Diego, CA). After 2 hr incubation at room temperature, fluorescence intensity (405 nm excitation, 460 nm and 530 nm emissions) was measured using an Envision plate reader (PerkinElmer, Shelton, CT). For cytotoxicity, 4 ul/well of CellTiter-Glo reagent was added into the assay plates using an FRD. After 30 min incubation at room temperature, the luminescence intensity was measured using a ViewLux plate reader (PerkinElmer).

SMILES	Potency	activity change, negative = cytotoxicity
COc1cc(C)cc(O)c1	inactive	–
O=Cc1ccccc1[N+](=O)[O-]	inactive	–
COc1ccc(COC=O)cc1	inactive	–
C=CC(=O)OCCCCCC	inactive	–
NS(=O)(=O)c1cc2c(cc1C(F)(F)F)NC(Cc1ccccc1)NS2(=O)=O (stereo not given)	inactive	–
COc1cccc(OC)c1	inactive	–
COC(=O)CCCC(=O)O	inactive	–
Nc1cc(N)cc(C(=O)O)c1	inactive	–
C=C(C)[C@@H]1CCC2=CC(=O)C[C@@H](C)[C@]2(C)C1	inactive	–
CC(C)CCCC(C)CCCC(C)CCCCC(C)CCCC(C)CCCC(C)C (stereo not given)	inactive	–
CC(C)=CC(=O)O	inactive	–
COc1cc(O)cc(O)c1	inactive	–
O=C(O)c1ccccc1S	inactive	–
C=C(C)C(=O)OCCCCCCCCCCCCCCCCCC	–	5.2% [at 15.8 µM]
O=C(CCOCCOCCOCCOCCC(=O)Nc1c(I)cc(I)c(C(=O)O)c1I)Nc1c(I)cc(I)c(C(=O)O)c1I	inactive	–
C1=C\CC/C=C\CC/C=C\CC/1	inactive	–
C1C2OC2C2C1C1CC2C2OC12 (stereo not given)	inactive	–
CC(C)=CCC/C(C)=C/C(=O)O	inactive	–
C#CC(O)CCCCC (stereo not given)	inactive	–
CC(C)(C)C(=O)/C=C/c1ccc(Cl)cc1	inactive	–

SMILES	Potency	activity change, negative = cytotoxicity
CC(C)(O)C(=O)c1ccc(OCCO)cc1	inactive	–
CC(=O)CCc1ccc(O)cc1	inactive	–
C[C@H]1O[C@@H](n2cc(F)c(=O)[nH]c2=O)[C@H](O)[C@@H]1O	inactive	–
CCCC(=O)O[C@]1(C(=O)CCl)[C@@H](C)C[C@H]2[C@@H]3CCC4=CC(=O)C=C[C@]4(C)[C@@]3(F)C(=O)C[C@@]21C	inactive	–
CCCC=O	inactive	–
Nc1nc2c(ncn2CCC(CO)CO)c(=O)[nH]1	inactive	–
Oc1ccc2c(c1)OC[C@@H](N1CCC(O)(c3ccc(F)cc3)CC1)[C@H]2O	inactive	–
c1ccc(SCCSc2ccccc2)cc1	inactive	–
CCCCCCCCC=O	inactive	–
c1ccc2cnncc2c1	inactive	–
CC(C)[N+](C)(C)CC(O)COc1cccc2ccccc12 (stereo not given)	inactive	–
CC(C)(O)Cc1ccccc1	inactive	–
NCC[C@H](O)C(=O)N[C@@H]1C[C@H](N)[C@@H](O[C@H]2O[C@H](CN)[C@@H](O)[C@H](O)[C@H]2O)[C@H](O)[C@H]1O[C@H]1O[C@H](CO)[C@@H](O)[C@H](N)[C@H]1O	–	3.37% [at 0.29 µM]
CC1=CCC2C(C1)C2(C)C (stereo not given)	inactive	–
Nc1cc(C(Cl)=C(Cl)Cl)c(S(N)(=O)=O)cc1S(N)(=O)=O	inactive	–
CCCCc1ccc2cccc(S(=O)(=O)O)c2c1	inactive	–
N#CCN(CC#N)CCN(CC#N)CC#N	inactive	–
CCC(C)(C)C1CCC(OC)CC1 (stereo not given)	inactive	–
c1cc(CN2CCCCC2)cc(OCCCNc2nc3ccccc3s2)c1	inactive	–
CC(C)c1cccc(C(C)C)c1N	inactive	–
